Screening results (PubChem)
Sampled rows, rich in hits. Any-hit rate of the full collection: about 12%.
TDP1 inh – inhibitors of human tyrosyl-DNA phosphodiesterase TDP1; recombinant TDP1, AlphaScreen DNA substrate cleavage; AID 485290; 350,000 compounds, 0.28% hits; Potency, µM (top dose mostly 130 µM), for inactives: top-dose activity change, negative = inhibition, hits mostly inhibitors; further: on the % scale 0 is the no-effect control and ±100 the full control effect; nearly all actives have a fitted effect of over 40% in size
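Enzyme-compound mixtures sat 15 min at room temperature, followed by a 5 min reaction with 15 nM final substrate and 10 min with AlphaScreen beads. Recombinant human Tdp1 was used at 1 nM final.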
G9a block – G9a (human) methyltransferase inhibition | Q96KQ7 | G9a H3K9 monomethylation, AlphaScreen, 2 h | Potency, µM (doses to about 102 µM), without a hit: top-dose activity, negative = inhibition, hits mostly inhibitors | 350,000 compounds, 8.8% hits | AID 504332; further: on the % scale 0 is the no-effect control and ±100 the full control effect; nearly all actives have a fitted effect of over 75% in size
Target sequence (Q96KQ7 913-1193 limits assumed): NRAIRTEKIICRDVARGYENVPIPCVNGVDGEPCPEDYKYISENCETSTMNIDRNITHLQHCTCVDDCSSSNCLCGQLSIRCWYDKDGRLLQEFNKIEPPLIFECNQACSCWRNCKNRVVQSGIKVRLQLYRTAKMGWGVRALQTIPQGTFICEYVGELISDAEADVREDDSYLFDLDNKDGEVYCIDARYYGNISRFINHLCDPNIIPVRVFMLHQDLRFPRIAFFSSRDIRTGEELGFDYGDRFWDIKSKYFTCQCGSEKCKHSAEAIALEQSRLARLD
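G9a (20 nM) was preincubated 15 min with compound, then reacted 2 h at room temperature with 500 nM biotin-H3K9 peptide and 20 µM SAM. Monomethyl-H3K9 detected by AlphaScreen using anti-H3K9me1 antibody.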
HP1b binding inh – HP1-beta chromodomain-methylated histone interaction inhibition; 390,000 compounds, 0.56% hits; AlphaScreen HP1-beta / biotin-H3K9me3 peptide binding; Potency, µM (highest dose often 114 µM), inactives show at the highest dose activity change, negative = inhibition, actives largely listed as inhibitors; P83916; AID 540317; further: nearly all actives have a fitted effect of over 70% in size
Target sequence (P83916 whole entry, looked up): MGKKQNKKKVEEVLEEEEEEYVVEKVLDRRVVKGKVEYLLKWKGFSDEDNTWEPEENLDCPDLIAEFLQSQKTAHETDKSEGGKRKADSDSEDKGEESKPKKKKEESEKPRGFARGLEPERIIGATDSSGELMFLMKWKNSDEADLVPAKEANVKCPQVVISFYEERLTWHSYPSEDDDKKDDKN
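AlphaScreen: HP1-beta (50 nM) preformed 30 min with biotin-H3(1-18)K9me3 peptide (50 nM) in PBS pH 7.4, 0.01% Tween-20. Compound added for 30 min at RT, then streptavidin donor/nickel chelate acceptor beads (10 ug/mL) for 30 min.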
Sfp inh – inhibitors of Bacillus subtilis Sfp phosphopantetheinyl transferase; Q9F4F7; Biochemical Sfp PPTase activity, qHTS; Potency, µM, for inactives: largest response in the series, negative = inhibition, hits mostly inhibitors; 310,000 compounds, 3.5% hits; AID 1490;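 further: the enzyme is Sfp with the accession as filed and its product quenches rhodamine fluorescence; 0% = enzyme reaction without inhibitor and -100% = no enzyme wells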
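Sfp 15 nM + cpd, 15 min RT; start w/ rhodamine-CoA 5 uM, BHQ-2-YbbR 12.5 uM (final); 50 mM Hepes pH 7.6, 10 mM MgCl2, 0.01% NP-40, 0.01% BSA; read 525/598 nm at 0 and 30 min.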
BAZ2B block – BAZ2B (human) inhibition | Q9UIF8 | AlphaScreen BAZ2B-H3K14Ac peptide displacement | Potency, µM (top dose mostly 114 µM), without a hit: at the top dose activity change, negative = inhibition, actives largely listed as inhibitors | 360,000 compounds, 4.4% hits | AID 504333; further: on the % scale 0 is the no-effect control and ±100 the full control effect; nearly all actives have a fitted effect of over 60% in size
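AlphaScreen displacement: compounds (up to 110uM) incubated 30 min at room temperature with a preformed 50 nM BAZ2B/50 nM biotinylated H3K14Ac peptide complex in PBS pH 7.4 with Tween-20. Donor and acceptor beads at 10 ug/mL final added, 20 min light-protected before reading.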
JMJD2A Tudor – JMJD2A Tudor domain (human) inhibition; O75164; AlphaScreen JMJD2A-Tudor / H3K4me3 peptide binding; Potency, µM (top dose mostly 114 µM), for inactives: at the highest dose activity change, negative = inhibition, most hits filed as inhibitors; 390,000 compounds, 4.4% hits; further: on the % scale 0 is the no-effect control and ±100 the full control effect; nearly all actives have a fitted effect of over 50% in size
The depositor's hits bear a star; [ ] = dose if it differs, or a comment. The call rests on the fitted dose curve; in most records, active means well fitted curve in the direction sought with a large enough effect; inconclusive means small, poorly fitted or top-dose-only effect, or another doubt; inactive means no such curve, though single readings can be large; an effect the other way counts as inactive or inconclusive. Potency means the concentration at half of the fitted maximal effect.

Results for CC(=O)OC[C@@]12C(=O)[C@@H](O)[C@@H](C)[C@]3(C[C@@H](c4ccoc4)O[C@@H]3OC(C)=O)[C@H]1CCC[C@]21CO1 ?
TDP1 inh: 8.1%; Sfp inh: -14.6%

What do the screens show for `c1ccc(CN2CCN(CCOCCOc3ccc4c(c3)CCC4)CC2)cc1`?
TDP1 inh: 0.0%; HP1b binding inh: inconclusive; Sfp inh: 7.8%; BAZ2B block: inconclusive; JMJD2A Tudor: 0.794µM*

How did Cc1cn(CC(=O)NCCNc2ccc([N+](=O)[O-])cn2)c(=O)[nH]c1=O do in these assays?
HP1b binding inh: 11.5%; JMJD2A Tudor: -2.7%

What do the screens show for `CCOC(=O)c1c(CSc2ccccc2)n(C)c2cc(Br)c(OC)c(O)c12`?
G9a block: 21.3%; HP1b binding inh: 24.7%; Sfp inh: 12.5%; BAZ2B block: -21.3%; JMJD2A Tudor: -7.5%

How did N#C/C(=N\Nc1cccc(C(F)(F)F)c1)C(=O)c1ccsc1 do in these assays?
TDP1 inh: 8.9%; G9a block: 39.8µM*; HP1b binding inh: -19.9%; Sfp inh: 15.8%; BAZ2B block: 39.8µM*; JMJD2A Tudor: 50.1µM*

How did c1ccc(-n2cnnc2SCc2cn3ccccc3n2)cc1 do in these assays?
TDP1 inh: -1.9%; G9a block: 50.1µM*; HP1b binding inh: 32.0%; Sfp inh: -2.0%; BAZ2B block: 2.9%; JMJD2A Tudor: -6.4%

Results for Nc1c(C(=O)CSc2ncccn2)c(=O)[nH]c(=O)n1C1CC1 ?
TDP1 inh: -17.1%; G9a block: inconclusive; HP1b binding inh: 17.8%; BAZ2B block: 4.0%; JMJD2A Tudor: -22.6%

Results for Cc1ccc(Cc2c(C)[nH]c(=S)[nH]c2=O)cc1 ?
G9a block: 44.7µM*; HP1b binding inh: 45.0%; Sfp inh: 13.5%; BAZ2B block: 6.9%; JMJD2A Tudor: inconclusive

Results for O=C1NC(=S)N/C1=C/c1ccc(-c2c(Br)cc([N+](=O)[O-])cc2Br)o1 ?
G9a block: 11.2µM*; Sfp inh: -21.8%; BAZ2B block: inconclusive

How did Cc1cc(/C=C2\Sc3ccccc3N2C)cc(C)[n+]1CC1CCCO1 (centres undefined) do in these assays?
TDP1 inh: 0.0%; G9a block: inconclusive; HP1b binding inh: 4.0%; Sfp inh: 3.6%; BAZ2B block: -15.0%; JMJD2A Tudor: inconclusive

Results for CCN(CC)c1ccc(S(=O)(=O)N2CCOCC2)cc1NC(=O)CNCc1ccccc1 ?
TDP1 inh: 3.5%; G9a block: inconclusive; HP1b binding inh: inconclusive; Sfp inh: 35.5µM*; BAZ2B block: 50.1µM*; JMJD2A Tudor: 89.1µM*

Results for CN(C)c1ccc(/C=C2/NC(=O)NC2=O)cc1 ?
TDP1 inh: 2.7%; G9a block: 14.0%[59 µM]; HP1b binding inh: 30.1%; Sfp inh: 10.2%; BAZ2B block: -11.1%; JMJD2A Tudor: -17.0%

How did Oc1ccc(/C=N/NC2=NCCCCC2)cc1 do in these assays?
TDP1 inh: 4.2%; G9a block: 39.8µM*; HP1b binding inh: 32.2%; Sfp inh: 4.7%; BAZ2B block: 0.6%; JMJD2A Tudor: -11.7%

How did Cc1ccccc1S(=O)(=O)Cc1ccc(C(=O)NC2CCCC2)o1 do in these assays?
TDP1 inh: 5.0%; G9a block: -6.0%; HP1b binding inh: 66.9%; Sfp inh: 11.4%; BAZ2B block: -0.8%; JMJD2A Tudor: -7.6%

How did COc1cccc(-c2nnc(-c3ccc(C)o3)o2)c1 do in these assays?
TDP1 inh: -2.2%; G9a block: 12.6µM*; HP1b binding inh: 29.6%; Sfp inh: 56.2µM*; BAZ2B block: -4.2%; JMJD2A Tudor: -16.2%

What do the screens show for `C=CC[C@@H](CC(=O)NCCO)C(=O)N[C@@H](C)COC(=O)[C@@H](CC=C)Cc1ccc(F)cc1`?
TDP1 inh: 1.0%; HP1b binding inh: -2.7%; JMJD2A Tudor: -17.9%

Results for CC(=O)N1CCN(c2ccc([N+](=O)[O-])cc2)CC1 ?
TDP1 inh: -2.8%; G9a block: 6.8%; HP1b binding inh: -17.7%; Sfp inh: 1.1%; BAZ2B block: -3.4%; JMJD2A Tudor: -10.4%

Results for NNC(=S)NCc1cccnc1 ?
TDP1 inh: 5.5%; G9a block: 1.41µM*; HP1b binding inh: 9.7%; Sfp inh: 63.1µM*; BAZ2B block: -0.5%; JMJD2A Tudor: inconclusive

How did O=C(NC1CC(=O)N(c2ccc(Cl)cc2)C1)c1cc2ccccc2o1 (centres undefined) do in these assays?
TDP1 inh: 2.6%; G9a block: 2.9%[59 µM]; HP1b binding inh: -5.0%; BAZ2B block: -1.0%; JMJD2A Tudor: -5.8%

What do the screens show for `Cc1ccc(S(=O)(=O)N2CCN(c3nc(C#N)nc4ccccc34)CC2)cc1`?
TDP1 inh: -1.3%; JMJD2A Tudor: -10.9%

What do the screens show for `CC(=O)Nc1ccc(NC(=O)CSc2nnc(NC(=O)c3ccc(Br)o3)s2)cc1`?
TDP1 inh: -1.7%; G9a block: 15.8µM*; HP1b binding inh: 35.1%; Sfp inh: 4.4%; BAZ2B block: inconclusive; JMJD2A Tudor: -19.7%

How did CC(C)[C@@H](OCc1ccccc1)[C@H](C)/C=N\O[C@@H](C)c1cn([C@@H]2COC[C@@H]2O)nn1 do in these assays?
TDP1 inh: 6.9%[21 µM]; Sfp inh: 1.2%

What do the screens show for `COc1ccccc1CNc1ncncc1-c1ccccc1Cl`?
G9a block: 11.5%[0.501 µM]; Sfp inh: -0.1%

What do the screens show for `COc1ccc(/C=N/NC(=O)C2c3ccccc3-c3ccccc32)cc1`?
TDP1 inh: 4.6%; G9a block: 44.7µM*; HP1b binding inh: 29.1%; Sfp inh: 5.6%; BAZ2B block: -4.4%; JMJD2A Tudor: -18.7%

What do the screens show for `Cc1cc2c(s1)c1cnn(Cc3ccc(F)c(F)c3)c(=O)c1n2C`?
JMJD2A Tudor: -12.3%

What do the screens show for `Cc1cc(F)ccc1NC(=O)CCS(=O)(=O)c1cc2c3c(c1)CCN3C(=O)CC2`?
TDP1 inh: -7.9%; G9a block: -7.0%[59 µM]; HP1b binding inh: 5.6%; BAZ2B block: 0.7%; JMJD2A Tudor: -7.8%
